According to article PMC9838217, “Structure of SALL4 zinc finger domain reveals link between AT-rich DNA binding and Okihiro syndrome”:
Where a chain is given by its changes, count along the chain named.

Legend:
Test in all cases: HT-SELEX; high values mean tight binding
Conditions in all cases: protein: recombinant; vector His6-GST; dsDNA, one strand shown
SALL4 ZFC4 WT (HT-SELEX) = biological target: T1, SALL4 ZFC4 WT (HT-SELEX) (Mus musculus, UniProt Q8BX22 870-940)
T1 sequence: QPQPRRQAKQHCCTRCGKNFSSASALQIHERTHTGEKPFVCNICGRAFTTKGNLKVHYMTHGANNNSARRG
Summary of the method: (§1)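 In triplicate selections of up to 6 cycles, purified recombinant mouse SALL4 zinc finger cluster 4 (residues 870–940, 1 µg) was incubated 10 min at room temperature with library DNA (1.5 µg, then 200 ng) in 100 µl of 10 mM Tris–HCl pH 7.5, 50 mM NaCl, poly(dI-dC) and DTT, and complexes were captured on Ni2+ beads, washed and PCR-amplified. Sequencing was done on MiSeq with scanning for 6-mers. The binding signal is each canonical k-mer's read fraction, reported as fold change against the initial random library.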

[1] = biological target: T2, SALL4 ZFC4 R900W (HT-SELEX) (Mus musculus, UniProt Q8BX22 870-940, R900W)
T2 sequence: T1 sequence with R31W
Summary of the method: as §1

[2] = biological target: T3, SALL4 ZFC4 G921D (HT-SELEX) (Mus musculus, UniProt Q8BX22 870-940, G921D)
T3 sequence: T1 sequence with G52D
Summary of the method: as §1

Sequence	binding signal (SALL4 ZFC4 WT (HT-SELEX))	binding signal [1]	binding signal [2]
ACCTGG	0.46 ± 0.021 fold-change vs cycle 0	0.537 ± 0.0102 fold-change vs cycle 0	0.635 ± 0.0393 fold-change vs cycle 0
ACAAAG	1.19 ± 0.0417 fold-change vs cycle 0	1.36 ± 0.0499 fold-change vs cycle 0	1.3 ± 0.0198 fold-change vs cycle 0
ACCATG	0.8385 ± 0.0023 fold-change vs cycle 0	0.925 ± 0.0262 fold-change vs cycle 0	0.997 ± 0.0244 fold-change vs cycle 0
AACGAG	0.782 ± 0.0393 fold-change vs cycle 0	0.894 ± 0.0693 fold-change vs cycle 0	0.934 ± 0.0683 fold-change vs cycle 0
AGGCTA	0.619 ± 0.0154 fold-change vs cycle 0	0.751 ± 0.013 fold-change vs cycle 0	0.829 ± 0.0213 fold-change vs cycle 0
AAGTAC	1.23 ± 0.0679 fold-change vs cycle 0	1.37 ± 0.0898 fold-change vs cycle 0	1.31 ± 0.0947 fold-change vs cycle 0
CTCGGA	0.396 ± 0.0242 fold-change vs cycle 0	0.468 ± 0.0145 fold-change vs cycle 0	0.589 ± 0.0706 fold-change vs cycle 0
ATCAGG	0.876 ± 0.0408 fold-change vs cycle 0	0.991 ± 0.0415 fold-change vs cycle 0	1 ± 0.0437 fold-change vs cycle 0
CAATAC	1.22 ± 0.0144 fold-change vs cycle 0	1.3 ± 0.0388 fold-change vs cycle 0	1.29 ± 0.0522 fold-change vs cycle 0
AATGAA	2.19 ± 0.104 fold-change vs cycle 0	2.17 ± 0.105 fold-change vs cycle 0	1.89 ± 0.135 fold-change vs cycle 0
ACGCAA	0.452 ± 0.0105 fold-change vs cycle 0	0.521 ± 0.02 fold-change vs cycle 0	0.635 ± 0.0427 fold-change vs cycle 0
AGCTAT	1.19 ± 0.0625 fold-change vs cycle 0	1.26 ± 0.0563 fold-change vs cycle 0	1.27 ± 0.0842 fold-change vs cycle 0
ATTGCG	0.438 ± 0.0111 fold-change vs cycle 0	0.47 ± 0.0102 fold-change vs cycle 0	0.614 ± 0.0595 fold-change vs cycle 0
ACAGTG	0.745 ± 0.062 fold-change vs cycle 0	0.869 ± 0.0495 fold-change vs cycle 0	0.895 ± 0.0488 fold-change vs cycle 0
ACATCT	1.34 ± 0.0364 fold-change vs cycle 0	1.46 ± 0.0394 fold-change vs cycle 0	1.4 ± 0.0574 fold-change vs cycle 0
TAAATA	3.77 ± 0.207 fold-change vs cycle 0	2.47 ± 0.107 fold-change vs cycle 0	2.11 ± 0.184 fold-change vs cycle 0
ATAAGC	1.34 ± 0.0651 fold-change vs cycle 0	1.21 ± 0.0666 fold-change vs cycle 0	1.22 ± 0.0552 fold-change vs cycle 0
AATCGA	1.08 ± 0.05 fold-change vs cycle 0	1.14 ± 0.0428 fold-change vs cycle 0	1.2 ± 0.0389 fold-change vs cycle 0
ATAATG	2.28 ± 0.148 fold-change vs cycle 0	2.02 ± 0.123 fold-change vs cycle 0	1.81 ± 0.182 fold-change vs cycle 0
GTGTAA	1.24 ± 0.0525 fold-change vs cycle 0	1.37 ± 0.0544 fold-change vs cycle 0	1.28 ± 0.0793 fold-change vs cycle 0

Sequence	binding signal (SALL4 ZFC4 WT (HT-SELEX))	binding signal [1]	binding signal [2]
TACCCA	0.781 ± 0.0395 fold-change vs cycle 0	0.882 ± 0.0184 fold-change vs cycle 0	0.886 ± 0.035 fold-change vs cycle 0
CTACGA	0.656 ± 0.0504 fold-change vs cycle 0	0.762 ± 0.0209 fold-change vs cycle 0	0.827 ± 0.0362 fold-change vs cycle 0
AGGGAC	0.483 ± 0.0313 fold-change vs cycle 0	0.559 ± 0.0327 fold-change vs cycle 0	0.674 ± 0.0751 fold-change vs cycle 0
GAAACC	0.748 ± 0.0342 fold-change vs cycle 0	0.843 ± 0.0163 fold-change vs cycle 0	0.916 ± 0.0216 fold-change vs cycle 0
AACGGA	0.714 ± 0.0406 fold-change vs cycle 0	0.846 ± 0.0545 fold-change vs cycle 0	0.859 ± 0.0492 fold-change vs cycle 0
AACCGG	0.336 ± 0.0219 fold-change vs cycle 0	0.391 ± 0.0169 fold-change vs cycle 0	0.498 ± 0.0509 fold-change vs cycle 0
GTTAGA	1.3 ± 0.0316 fold-change vs cycle 0	1.47 ± 0.0186 fold-change vs cycle 0	1.41 ± 0.0651 fold-change vs cycle 0
AAGAAA	2.03 ± 0.13 fold-change vs cycle 0	2.08 ± 0.193 fold-change vs cycle 0	1.78 ± 0.233 fold-change vs cycle 0
ATTTAG	1.79 ± 0.0993 fold-change vs cycle 0	1.83 ± 0.0928 fold-change vs cycle 0	1.64 ± 0.15 fold-change vs cycle 0
ACAACG	0.592 ± 0.0372 fold-change vs cycle 0	0.676 ± 0.029 fold-change vs cycle 0	0.769 ± 0.0401 fold-change vs cycle 0
AGTACC	0.813 ± 0.0272 fold-change vs cycle 0	0.947 ± 0.0311 fold-change vs cycle 0	0.981 ± 0.037 fold-change vs cycle 0
AGAGTA	1.47 ± 0.0798 fold-change vs cycle 0	1.61 ± 0.0906 fold-change vs cycle 0	1.46 ± 0.121 fold-change vs cycle 0
ATGGAC	0.777 ± 0.0185 fold-change vs cycle 0	0.861 ± 0.0318 fold-change vs cycle 0	0.938 ± 0.0184 fold-change vs cycle 0
CAAATA	1.9 ± 0.117 fold-change vs cycle 0	1.72 ± 0.1 fold-change vs cycle 0	1.55 ± 0.137 fold-change vs cycle 0
CCTGAA	0.792 ± 0.0306 fold-change vs cycle 0	0.933 ± 0.0447 fold-change vs cycle 0	0.951 ± 0.0276 fold-change vs cycle 0
TCAGCA	0.676 ± 0.0405 fold-change vs cycle 0	0.74 ± 0.0606 fold-change vs cycle 0	0.841 ± 0.0603 fold-change vs cycle 0
ACCGAA	0.637 ± 0.01 fold-change vs cycle 0	0.698 ± 0.028 fold-change vs cycle 0	0.776 ± 0.0511 fold-change vs cycle 0
AACAAT	2.06 ± 0.132 fold-change vs cycle 0	1.95 ± 0.114 fold-change vs cycle 0	1.79 ± 0.145 fold-change vs cycle 0
GGAGAA	0.849 ± 0.0319 fold-change vs cycle 0	0.985 ± 0.0471 fold-change vs cycle 0	0.959 ± 0.0602 fold-change vs cycle 0
AGTTCA	1.42 ± 0.0499 fold-change vs cycle 0	1.55 ± 0.0608 fold-change vs cycle 0	1.44 ± 0.0878 fold-change vs cycle 0

Sequence	binding signal (SALL4 ZFC4 WT (HT-SELEX))	binding signal [1]	binding signal [2]
ATTCGG	0.592 ± 0.0176 fold-change vs cycle 0	0.669 ± 0.0177 fold-change vs cycle 0	0.753 ± 0.0617 fold-change vs cycle 0
ACCACC	0.457 ± 0.039 fold-change vs cycle 0	0.514 ± 0.0309 fold-change vs cycle 0	0.616 ± 0.0424 fold-change vs cycle 0
TCCTCA	0.899 ± 0.0263 fold-change vs cycle 0	1.04 ± 0.0214 fold-change vs cycle 0	1.06 ± 0.0234 fold-change vs cycle 0
AAACAC	1.06 ± 0.0292 fold-change vs cycle 0	1.16 ± 0.0244 fold-change vs cycle 0	1.189 ± 0.0109 fold-change vs cycle 0
CAACTC	0.778 ± 0.0269 fold-change vs cycle 0	0.92 ± 0.0298 fold-change vs cycle 0	0.994 ± 0.018 fold-change vs cycle 0
TCGAGA	0.763 ± 0.0625 fold-change vs cycle 0	0.863 ± 0.0493 fold-change vs cycle 0	0.945 ± 0.0348 fold-change vs cycle 0
AACCGA	0.657 ± 0.0177 fold-change vs cycle 0	0.7295 ± 0.00455 fold-change vs cycle 0	0.812 ± 0.0455 fold-change vs cycle 0
ACGCAT	0.526 ± 0.0513 fold-change vs cycle 0	0.556 ± 0.0269 fold-change vs cycle 0	0.714 ± 0.0322 fold-change vs cycle 0
GATTCA	1.35 ± 0.0551 fold-change vs cycle 0	1.38 ± 0.0852 fold-change vs cycle 0	1.33 ± 0.0688 fold-change vs cycle 0
GAGCTC	0.338 ± 0.0166 fold-change vs cycle 0	0.439 ± 0.0575 fold-change vs cycle 0	0.585 ± 0.0582 fold-change vs cycle 0
CAGTTC	0.794 ± 0.00773 fold-change vs cycle 0	0.912 ± 0.0408 fold-change vs cycle 0	0.935 ± 0.0458 fold-change vs cycle 0
CGAATC	0.662 ± 0.00887 fold-change vs cycle 0	0.742 ± 0.0291 fold-change vs cycle 0	0.827 ± 0.0621 fold-change vs cycle 0
ACCTTG	0.8287 ± 0.00258 fold-change vs cycle 0	0.986 ± 0.024 fold-change vs cycle 0	1 ± 0.0262 fold-change vs cycle 0
TCATGA	1.45 ± 0.0979 fold-change vs cycle 0	1.54 ± 0.0952 fold-change vs cycle 0	1.49 ± 0.115 fold-change vs cycle 0
CGATCC	0.359 ± 0.0529 fold-change vs cycle 0	0.43 ± 0.0262 fold-change vs cycle 0	0.584 ± 0.0363 fold-change vs cycle 0
CCAAAC	0.6318 ± 0.0044 fold-change vs cycle 0	0.729 ± 0.0202 fold-change vs cycle 0	0.813 ± 0.0511 fold-change vs cycle 0
GGATAC	0.871 ± 0.0477 fold-change vs cycle 0	1.02 ± 0.0352 fold-change vs cycle 0	1.03 ± 0.0426 fold-change vs cycle 0
AATGGC	0.467 ± 0.0217 fold-change vs cycle 0	0.534 ± 0.0101 fold-change vs cycle 0	0.662 ± 0.067 fold-change vs cycle 0
AACAAC	1.18 ± 0.0643 fold-change vs cycle 0	1.26 ± 0.0286 fold-change vs cycle 0	1.25 ± 0.0618 fold-change vs cycle 0
TAACTA	2.23 ± 0.0839 fold-change vs cycle 0	2.06 ± 0.126 fold-change vs cycle 0	1.82 ± 0.187 fold-change vs cycle 0
